Measurements published in PubChem BioAssay (NCI).
Compounds without any hit were thinned out: in the full panel of roughly 79,000, 15% have a hit. Active and inactive are the calls of the source. No stated cut-off is given here; in the data, active means growth inhibition above about 70%; inactive means the rest.

Legend:
[1] = NCI Yeast Anticancer Drug Screen. Data for the wt1 strain (AID 149);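 further: 0% = growth of vehicle-treated wt1 cultures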; settings: S. cerevisiae wt1 strain (SPY 50644) growth inhibition, hits give high values
Method in brief: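 wt1 yeast, compound-treated; % growth inhibition vs vehicle control.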

[2] = NCI Yeast Anticancer Drug Screen. Data for the rad50EPP+ strain (AID 151);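 further: 0% = growth of vehicle-treated control cultures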; settings: S. cerevisiae rad50 mutant strain, hits give high values
Method in brief: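 rad50EPP+ yeast treated with test compounds. Readout: growth vs vehicle control.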

[3] = NCI Yeast Anticancer Drug Screen. Data for the rad50 strain (AID 155);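 further: 0% = growth of vehicle-only cultures of the same strain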; settings: S. cerevisiae rad50 strain growth inhibition, hits give high values
Method in brief: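 Genetically altered yeast (DNA repair pathway); compound treatment; growth inhibition vs vehicle ctrl.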

[4] = NCI Yeast Anticancer Drug Screen. Data for the mec2-1 strain (AID 157); settings: S. cerevisiae mec2-1 strain, hits give high values
Method in brief: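 Growth inhibition is read against vehicle-treated controls after compound exposure of the mec2-1 yeast strain, which is defective in DNA damage repair or cell cycle control.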

[5] = NCI Yeast Anticancer Drug Screen. Data for the rad14 strain (AID 159);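 further: 0% = growth of vehicle-treated control cultures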; settings: S. cerevisiae rad14 strain growth inhibition, hits give high values
Method in brief: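 Test compounds were applied to a repair-deficient yeast strain. Its growth was then compared with that of cultures given vehicle alone, and inhibition was expressed relative to those controls.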

[6] = NCI Yeast Anticancer Drug Screen. Data for the sgs1 mgt1 strain (AID 161);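 further: 0% = growth of cultures given vehicle only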; settings: S. cerevisiae sgs1 mgt1 strain, hits give high values
Method in brief: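 Percent growth inhibition was derived by comparing compound-exposed mutant yeast with vehicle-exposed cultures. The strain carries alterations in DNA damage repair.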

[7] = NCI Yeast Anticancer Drug Screen. Data for the CLN2oe strain (AID 163);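 further: 0% = growth of vehicle-only control cultures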; settings: S. cerevisiae CLN2oe strain, hits give high values
Method in brief: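 Compound-treated yeast; growth vs vehicle ctrl = % inhibition. Genetically altered strain (cell-cycle control).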

[8] = NCI Yeast Anticancer Drug Screen. Data for the cln2 rad14 strain (AID 165);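 further: 0% = growth equal to vehicle treated cultures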; settings: S. cerevisiae cln2 rad14 strain, hits give high values
Method in brief: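 Growth inhibition, relative to vehicle-treated controls, is the read-out. The test organism is a yeast strain with defined genetic alterations, cln2 rad14.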

[9] = NCI Yeast Anticancer Drug Screen. Data for the bub3 strain (AID 167); settings: S. cerevisiae bub3 mutant strain, hits give high values
Method in brief: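 Yeast carrying a defined mutation is treated with each compound, and growth is compared with that of vehicle-exposed cells to give inhibition.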

[10] = NCI Yeast Anticancer Drug Screen. Data for the wt2 strain (AID 169);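 further: 0% = growth of vehicle-treated yeast cultures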; settings: S. cerevisiae wt2 strain growth inhibition, hits give high values
Method in brief: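 Compound exposure of yeast; growth compared with vehicle controls; inhibition reported.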

[11] = NCI Yeast Anticancer Drug Screen. Data for the mlh1 strain (AID 171);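 further: 0% = growth of vehicle-treated control cultures of the same strain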; settings: S. cerevisiae mlh1 strain growth inhibition, hits give high values
Method in brief: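 Compounds are applied to a genetically altered yeast strain, and its growth is compared with that of vehicle-treated cultures to give percent inhibition.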

[12] = NCI Yeast Anticancer Drug Screen. Data for the sgs1 strain (AID 173);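 further: 0% = growth of vehicle-only control cultures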; settings: S. cerevisiae sgs1 mutant, hits give high values
Method in brief: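 Compounds applied to genetically altered yeast; growth compared with vehicle-treated cultures to give % inhibition.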

[13] = NCI Yeast Anticancer Drug Screen. Data for the mlh1 rad18 strain (AID 175); settings: S. cerevisiae mlh1 rad18 strain growth inhibition, hits give high values
Method in brief: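 Cells of a genetically altered yeast strain, deficient in DNA damage repair, were treated with compound. Their growth was then compared with that of vehicle-treated cultures to give inhibition.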

[14] = NCI Yeast Anticancer Drug Screen. Data for the rad18 strain (AID 177); settings: S. cerevisiae rad18 mutant growth inhibition, hits give high values
Method in brief: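 Compounds are applied to a repair-deficient yeast strain, and growth is compared with that of vehicle-treated cultures to give percent inhibition.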

[15] = NCI Yeast Anticancer Drug Screen. Data for the mgt1 strain (AID 153); settings: S. cerevisiae mgt1 mutant growth inhibition, hits give high values
Method in brief: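 Growth inhibition relative to vehicle controls was scored for the mgt1 yeast strain after compound exposure.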

[16] = at 5.0 µM (retest, dose inferred, filed as 0.5)
[17] = at 50.0 µM (retest, dose inferred, filed as 5.0)

Measured: growth inhibition

CC1(C)C(O)OC(O)C1(C)C (stereo unspecified)
inactive: [1]; at 1.2 µM 0% | [1]; at 3.7 µM 0% | [1]; at 11.0 µM 4% | [1]; at 33.0 µM 2% | [1]; at 100.0 µM 8% | [2]; at 1.2 µM 0% | [2]; at 3.7 µM -1% | [2]; at 11.0 µM 2% | [2]; at 33.0 µM 1% | [2]; at 100.0 µM 12% | [3]; at 1.2 µM -1% | [3]; at 3.7 µM -2% | [3]; [16] 15% | [3]; at 11.0 µM 0% | [3]; at 33.0 µM 5% | [3]; [17] 8% | [3]; at 50.0 µM 69% | [3]; at 100.0 µM 25% | [4]; at 1.2 µM 0% | [4]; at 3.7 µM 2% | [4]; [16] 1% | [4]; at 11.0 µM 2% | [4]; at 33.0 µM 6% | [4]; [17] -10% | [4]; at 50.0 µM 29.4% | [4]; at 100.0 µM 23% | [5]; at 1.2 µM -2% | [5]; at 3.7 µM -2% | [5]; at 11.0 µM 0% | [5]; at 33.0 µM 3% | [5]; at 100.0 µM 22% | [6]; [16] -9% | [6]; [17] 14% | [6]; at 50.0 µM 58.5% | [7]; at 1.2 µM -10% | [7]; at 3.7 µM -3% | [7]; at 11.0 µM 0% | [7]; at 33.0 µM -5% | [7]; at 100.0 µM 3% | [8]; [16] 32% | [8]; [17] 7% | [8]; at 50.0 µM 24.4% | [9]; at 1.2 µM -7% | [9]; at 3.7 µM -7% | [9]; [16] -8% | [9]; at 11.0 µM -6% | [9]; at 33.0 µM -8% | [9]; [17] -13% | [9]; at 50.0 µM 37.4% | [9]; at 100.0 µM -6% | [10]; at 1.2 µM -1% | [10]; at 3.7 µM 1% | [10]; at 11.0 µM 5% | [10]; at 33.0 µM 5% | [10]; at 100.0 µM 10% | [11]; at 1.2 µM 0% | [11]; at 3.7 µM -1% | [11]; at 11.0 µM 4% | [11]; at 33.0 µM 6% | [11]; at 100.0 µM 18% | [12]; at 1.2 µM 1% | [12]; at 3.7 µM 5% | [12]; at 11.0 µM 11% | [12]; at 33.0 µM 25% | [12]; at 100.0 µM 63% | [13]; [16] 3% | [13]; [17] 56% | [13]; at 50.0 µM 60.8% | [14]; at 1.2 µM -1% | [14]; at 3.7 µM 2% | [14]; at 11.0 µM 13% | [14]; at 33.0 µM 31%
active: [14]; at 100.0 µM 77%

COc1ccc(C(C)c2cc3c(cc2OCC(C)=O)OCO3)cc1 (stereo unspecified)
inactive: [2]; at 1.2 µM -3% | [2]; at 3.7 µM 1% | [2]; at 11.0 µM 3% | [2]; at 33.0 µM 12% | [2]; at 100.0 µM 11% | [15]; at 1.2 µM -3% | [15]; at 3.7 µM -2% | [15]; at 11.0 µM -4% | [15]; at 33.0 µM -7% | [15]; at 100.0 µM 42% | [3]; at 1.2 µM 2% | [3]; at 3.7 µM 45% | [3]; [16] 1% | [3]; at 11.0 µM 26% | [3]; at 33.0 µM 9% | [3]; [17] 14% | [3]; at 50.0 µM -11.3% | [4]; at 1.2 µM -3% | [4]; at 3.7 µM -1% | [4]; [16] -5% | [4]; at 11.0 µM 0% | [4]; at 33.0 µM -4% | [4]; [17] 7% | [4]; at 50.0 µM -15.1% | [5]; at 1.2 µM -2% | [5]; at 3.7 µM -3% | [5]; at 11.0 µM -3% | [5]; at 33.0 µM 1% | [5]; at 100.0 µM 38% | [6]; [16] -4% | [6]; [17] 35% | [6]; at 50.0 µM 9.55% | [7]; at 1.2 µM -4% | [7]; at 3.7 µM -3% | [7]; at 11.0 µM -2% | [7]; at 33.0 µM -10% | [8]; [16] -6% | [8]; [17] 9% | [8]; at 50.0 µM -48.7% | [9]; at 1.2 µM 2% | [9]; at 3.7 µM 8% | [9]; [16] 5% | [9]; at 11.0 µM 17% | [9]; at 33.0 µM 40% | [9]; [17] 66% | [9]; at 50.0 µM -26.4% | [10]; at 1.2 µM -3% | [10]; at 3.7 µM 4% | [10]; at 11.0 µM -5% | [10]; at 33.0 µM -6% | [11]; at 1.2 µM -3% | [11]; at 3.7 µM -4% | [11]; at 11.0 µM -4% | [11]; at 33.0 µM -3% | [12]; at 1.2 µM -3% | [12]; at 3.7 µM -2% | [12]; at 11.0 µM -1% | [12]; at 33.0 µM -4% | [13]; [16] -5% | [13]; [17] 45% | [13]; at 50.0 µM 11.4% | [14]; at 1.2 µM -2% | [14]; at 3.7 µM 2% | [14]; at 11.0 µM 6% | [14]; at 33.0 µM 11%
active: [3]; at 100.0 µM 84% | [4]; at 100.0 µM 73% | [7]; at 100.0 µM 76% | [9]; at 100.0 µM 86% | [10]; at 100.0 µM 75% | [11]; at 100.0 µM 76% | [12]; at 100.0 µM 77% | [14]; at 100.0 µM 84%
